# From the supplement of paper PMC10127200
# Counter-ions that a name gives are not always drawn.
# How the values were obtained:
# Assay in all cases: Euclidean distance of Cell Painting phenotypic profile (signed KS, 77 features) to DMSO centroid (dimensionless distance); 5 or 10 uM (library dependent); higher = stronger phenotypic change vs DMSO (phenoactivity)
# Settings in all cases: 48 h
# [1] = tested on: 786-O
# Method in brief: (§1)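 Library compounds were applied at 10 or 5 uM, depending on the library, with 0.1% DMSO final, for 48 h to five cancer lines and a healthy fibroblast line. After staining, cells were imaged confocally at 20X across 9 fields per well, and Harmony extracted 77 features, each scored as a signed Kolmogorov-Smirnov statistic against vehicle wells on the same plate. Phenoactivity is the Euclidean distance between each profile and the median vehicle profile, with profiles first plate-position corrected, correlation-weighted and averaged over replicates at the top dose.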
# [2] = tested on: A549
# Method in brief: as §1
# [3] = tested on: DU145
# Method in brief: as §1
# [4] = tested on: FB
# Method in brief: as §1
# [5] = tested on: HEPG2
# Method in brief: as §1
# [6] = tested on: OVCAR4
# Method in brief: as §1
Compound,Euclidean distance [1],Euclidean distance [2],Euclidean distance [3],Euclidean distance [4],Euclidean distance [5],Euclidean distance [6]
OCc1ccc(Cl)cc1Cl [2.4-dichlorobenzyl alcohol],0.68,0.36,1.13,0.663,0.329,1.56
C[C@]12C=CC(=O)C=C1CC[C@@H]1[C@@H]2[C@@H](O)C[C@@]2(C)[C@H]1CC[C@]2(O)C(=O)CO [Prednisolone],1.51,2.15,2.31,1.67,2.12,2.19
OC(CN1CCN(c2cccc(Cl)c2)CC1)C(c1ccccc1)c1ccccc1 (configuration not stated),1.08,1.33,0.908,1.03,0.858,1.16
O=C(O)CC(O)(CC(=O)O)C(=O)O [Citric acid],0.88,0.725,1.02,0.899,0.774,0.991
Cc1cc(C)c(Nc2ccnc(Nc3ccc(C#N)cc3)n2)c(C)c1 [Dapivirine (TMC120)],2.34,2.56,1.87,1.33,3.09,2.01
CC[C@H]1OC(=O)[C@H](C)[C@@H](O[C@H]2C[C@@](C)(OC)[C@@H](O)[C@H](C)O2)[C@H](C)[C@@H](O[C@@H]2O[C@H](C)C[C@H](N(C)C)[C@H]2O)[C@](C)(O)C[C@@H](C)CN(C)[C@H](C)[C@@H](O)[C@]1(C)O [Azithromycin Dihydrate],1.29,1.33,1.5,1.18,1.71,1.15
Clc1ccc(CSC(Cn2ccnc2)c2ccc(Cl)cc2Cl)cc1 (configuration not stated) [Sulconazole Nitrate],1.3,1.23,1.07,0.983,1.1,1.31
Cc1cc(OCc2nnc(SC3CCCC3)n2-c2cccnc2)ccc1-c1ccc(S(C)(=O)=O)cc1,3.57,3.4,3.15,2.69,3.86,3.73
C[C@H]1COc2c(C3(N)CC3)c(F)cc3c(=O)c(C(=O)O)cn1c23 [Pazufloxacin mesylate],1,1.18,0.975,0.993,1.28,1.36
CO/N=C(\C(=O)N[C@@H]1C(=O)N2C(C(=O)[O-])=C(C[N+]3(C)CCCC3)CS[C@H]12)c1csc(N)n1 [Cefepime Dihydrochloride Monohydrate],1.34,0.501,0.945,1.1,0.514,0.878
CCN1CCC[C@H]1CNC(=O)c1cc(S(N)(=O)=O)ccc1OC [Levosulpiride],1.03,0.793,1.14,0.991,1.73,1.77
COc1cc(C(C)=O)ccc1OCCCN1CCC(c2noc3cc(F)ccc23)CC1 [Iloperidone],1.83,1.43,0.93,1.43,0.503,1.87
O=C(O)CCCC[C@@H]1CCSS1 (racemic) [Thioctic acid],1.09,0.518,1.41,0.755,0.413,0.684
Nc1n[n+]([O-])c2ccccc2[n+]1[O-] [Tirapazamine],2.03,1.01,0.984,2.3,2.21,1.52
Cc1cccc(CC(=O)N2CCc3c2ccc(-c2cn(C)c4ncnc(N)c24)c3F)n1,1.25,2.13,1.84,1.96,1.24,1.35
CC(C)CCCCC(=O)N[C@@H](CCN)C(=O)N[C@H](C(=O)N[C@@H](CCN)C(=O)N[C@H]1CCNC(=O)[C@H]([C@@H](C)O)NC(=O)[C@H](CCN)NC(=O)[C@H](CCN)NC(=O)[C@H](CC(C)C)NC(=O)[C@@H](Cc2ccccc2)NC(=O)[C@H](CCN)NC1=O)[C@@H](C)O [Polymyxin B sulphate],1.64,0.815,1.39,1.53,0.717,0.928
Cc1c(-c2ccnn2C)cc(C(=O)NCc2ccc(S(C)(=O)=O)cn2)c(=O)n1-c1cccc(C(F)(F)F)c1 [Alvelestat (AZD9668)],1.01,1.73,1.04,1.06,0.869,0.81
COc1cc2c3cc1Oc1c(OC)c(OC)cc4c1[C@@H](Cc1ccc(O)c(c1)Oc1ccc(cc1)C[C@@H]3N(C)CC2)N(C)CC4 [Berbamine],2.93,3.17,2.1,3.91,2.29,2.64
CC[C@H]1OC(=O)[C@H](C)[C@@H](O[C@H]2C[C@@](C)(OC)[C@@H](O)[C@H](C)O2)[C@H](C)[C@@H](O[C@@H]2O[C@H](C)C[C@H](N(C)C)[C@H]2O)[C@](C)(O)C[C@@H](C)CN[C@H](C)[C@@H](O)[C@]1(C)O [Azathramycin],1.51,0.559,0.734,0.693,1.08,0.873
CCCCCCCCCC(=O)N[C@H]1[C@H](Oc2c3cc4cc2Oc2ccc(cc2Cl)[C@@H](O[C@@H]2O[C@H](CO)[C@@H](O)[C@H](O)[C@H]2NC(C)=O)[C@@H]2NC(=O)[C@H](NC(=O)[C@@H]4NC(=O)[C@H]4NC(=O)[C@@H](Cc5ccc(c(Cl)c5)O3)NC(=O)[C@H](N)c3ccc(O)c(c3)Oc3cc(O)cc4c3)c3ccc(O)c(c3)-c3c(OC4O[C@H](CO)[C@@H](O)[C@H](O)[C@@H]4O)cc(O)cc3[C@@H](C(=O)O)NC2=O)O[C@H](CO)[C@@H](O)[C@@H]1O (some centres not stated) [Teicoplanin],1.09,1.18,0.773,0.777,1.39,1.07
CO[C@H]1/C=C/O[C@@]2(C)Oc3c(C)c(O)c4c(O)c(c(/C=N/N5CCN(C)CC5)c(O)c4c3C2=O)NC(=O)/C(C)=C\C=C\[C@H](C)[C@H](O)[C@@H](C)[C@@H](O)[C@@H](C)[C@H](OC(C)=O)[C@@H]1C [Rifampin],1.56,0.64,1.44,1.36,2.28,1.14

Compound,Euclidean distance [1],Euclidean distance [2],Euclidean distance [3],Euclidean distance [4],Euclidean distance [5],Euclidean distance [6]
CC(=O)OCC1=C(C(=O)O)N2C(=O)[C@@H](NC(=O)CSc3ccncc3)[C@H]2SC1 [Cephapirin Benzathine],1.51,0.954,0.791,1.16,0.75,0.965
NS(=O)(=O)c1cc2c(cc1C(F)(F)F)NC(Cc1ccccc1)NS2(=O)=O (configuration not stated) [Bendroflumethiazide],0.918,0.995,1.62,1.34,1.05,2.02
CNS(=O)(=O)C[C@H]1CC[C@H](N(C)c2[nH]cnc3nccc2-3)CC1,1.06,0.94,1.61,1.3,0.907,0.949
O=C1N=C(O)NC1(c1ccccc1)c1ccccc1 [Phenytoin sodium],0.57,0.743,0.884,1.08,0.937,1.27
NC(=O)c1ncn([C@@H]2O[C@H](CO)[C@@H](O)[C@H]2O)n1 [Ribavirin],0.706,0.843,0.599,0.808,0.875,0.963
O=C1C(=O)N(Cc2ccc(Cl)c(Cl)c2)c2ccccc21 [Apoptosis Activator 2],1.05,1.36,1.29,1.07,0.54,1.11
O=S(=O)(O)CCCCOC[C@H]1O[C@@H]2O[C@H]3[C@H](O)[C@@H](O)[C@@H](O[C@H]4[C@H](O)[C@@H](O)[C@@H](O[C@H]5[C@H](O)[C@@H](O)[C@@H](O[C@H]6[C@H](O)[C@@H](O)[C@@H](O[C@H]7[C@H](O)[C@@H](O)[C@@H](O[C@H]8[C@H](O)[C@@H](O)[C@@H](O[C@H]1[C@H](O)[C@H]2O)O[C@@H]8CO)O[C@@H]7COCCCCS(=O)(=O)O)O[C@@H]6COCCCCS(=O)(=O)O)O[C@@H]5COCCCCS(=O)(=O)O)O[C@@H]4COCCCCS(=O)(=O)O)O[C@@H]3COCCCCS(=O)(=O)O [Captisol (SBE-Œ≤-CD)],1.09,0.893,0.704,1.13,1.38,1.1
CC(C)C[C@H](NC(=O)[C@@H](NC(=O)c1cccc(-c2ccccc2)n1)[C@@H](C)O)B(O)O,4.27,4.06,4.4,3.55,4.77,5.53
COc1ccccc1O [Guaiacol],0.884,0.854,0.891,1.19,0.511,1.43
O=C(O)CSCC(=O)NC1CCSC1=O (configuration not stated) [Erdosteine],0.988,1.09,1.06,1.07,1.27,1.1
CO[C@@H]1[C@@H](O[C@@H]2O[C@H](C)[C@@H](O[C@H]3C[C@@](C)(O)[C@@H](OC(=O)CC(C)C)[C@H](C)O3)[C@H](N(C)C)[C@H]2O)[C@@H](CC=O)C[C@@H](C)[C@@H](O)/C=C/C=C/C[C@@H](C)OC(=O)C[C@H]1OC(C)=O [Josamycin],1.22,1.07,0.712,1.59,1.01,1.06
CCC(=O)O[C@]1(C(=O)CCl)[C@@H](C)C[C@H]2[C@@H]3CCC4=CC(=O)C=C[C@]4(C)[C@@]3(F)[C@@H](O)C[C@@]21C [Clobetasol propionate],1.31,2.17,2.55,2.08,0.79,1.96
N=C(N)NS(=O)(=O)c1ccc(N)cc1 [Sulfaguanidine],1.11,0.776,1.03,0.936,0.524,1.55
N#CCC1(n2cc(-c3ncnc4[nH]ccc34)cn2)CN(C2CCN(C(=O)c3ccnc(C(F)(F)F)c3F)CC2)C1,1.27,1.05,1.46,1.34,0.742,1.05
Cc1ccc(S(=O)(=O)Cc2nc(-c3ccc(C(=O)NCc4cccnc4)cc3)oc2C)cc1,3.04,2.65,2.6,1.11,1.68,2.14
COc1ccccc1OCCNCC(O)COc1cccc2[nH]c3ccccc3c12 (configuration not stated) [Carvedilol],1.59,1.04,1.42,1.64,2.22,1.86
CC(COc1ccccc1Cc1ccccc1)N1CCCCC1 (configuration not stated) [Benproperine phosphate],1.67,1.63,1.72,1.18,1.58,1.42
CC(C)N1CCN(c2ccc(OCC3COC(Cn4cncn4)(c4ccc(Cl)cc4Cl)O3)cc2)CC1 (configuration not stated) [Terconazole],1.82,2.07,1.88,1.04,0.664,1.06
CN1CCN(c2ccc(OC(F)(F)F)c(Nc3ncc4c(n3)-c3c(c(C(N)=O)nn3CCO)CC4)c2)CC1,2.75,4.08,3.85,3.73,2.82,3.67
COCCCN1CCC(NC(=O)c2cc(Cl)c(N)c3c2OCC3)CC1 [Prucalopride Succinat],0.911,0.777,0.699,0.581,0.684,0.827
Nc1nc(Cl)nc2c1ncn2[C@H]1C[C@H](O)[C@@H](CO)O1 [Cladribine],2.58,3.28,2.27,3.14,2.67,3.21
